# Results taken from ChEMBL document CHEMBL3988442, “University of Dundee, Small-Polar-MMV Screening Library” (2021).
# For some assays here: Potency and affinity values are given separately.
# Key:
# Parameters in all cases: scale not given: direction of the effect not stated beside the values
# [1] = molecular target: Protein translocase subunit SecA (Escherichia coli (strain K12)) (UniProt P10408); assay: Assay to Identify E. coli SecA ATPase Inhibitors; type: functional; conditions: 30 µM
# [2] = molecular target: T1, Ubiquitin-activating enzyme e1, putative (Leishmania donovani (strain BPK282A1)) (UniProt E9BSI1); assay: Leishmania donovani Ubiquitin Activating Enzyme (LdE1); type: functional; conditions: 30 µM
# T1 sequence (whole entry): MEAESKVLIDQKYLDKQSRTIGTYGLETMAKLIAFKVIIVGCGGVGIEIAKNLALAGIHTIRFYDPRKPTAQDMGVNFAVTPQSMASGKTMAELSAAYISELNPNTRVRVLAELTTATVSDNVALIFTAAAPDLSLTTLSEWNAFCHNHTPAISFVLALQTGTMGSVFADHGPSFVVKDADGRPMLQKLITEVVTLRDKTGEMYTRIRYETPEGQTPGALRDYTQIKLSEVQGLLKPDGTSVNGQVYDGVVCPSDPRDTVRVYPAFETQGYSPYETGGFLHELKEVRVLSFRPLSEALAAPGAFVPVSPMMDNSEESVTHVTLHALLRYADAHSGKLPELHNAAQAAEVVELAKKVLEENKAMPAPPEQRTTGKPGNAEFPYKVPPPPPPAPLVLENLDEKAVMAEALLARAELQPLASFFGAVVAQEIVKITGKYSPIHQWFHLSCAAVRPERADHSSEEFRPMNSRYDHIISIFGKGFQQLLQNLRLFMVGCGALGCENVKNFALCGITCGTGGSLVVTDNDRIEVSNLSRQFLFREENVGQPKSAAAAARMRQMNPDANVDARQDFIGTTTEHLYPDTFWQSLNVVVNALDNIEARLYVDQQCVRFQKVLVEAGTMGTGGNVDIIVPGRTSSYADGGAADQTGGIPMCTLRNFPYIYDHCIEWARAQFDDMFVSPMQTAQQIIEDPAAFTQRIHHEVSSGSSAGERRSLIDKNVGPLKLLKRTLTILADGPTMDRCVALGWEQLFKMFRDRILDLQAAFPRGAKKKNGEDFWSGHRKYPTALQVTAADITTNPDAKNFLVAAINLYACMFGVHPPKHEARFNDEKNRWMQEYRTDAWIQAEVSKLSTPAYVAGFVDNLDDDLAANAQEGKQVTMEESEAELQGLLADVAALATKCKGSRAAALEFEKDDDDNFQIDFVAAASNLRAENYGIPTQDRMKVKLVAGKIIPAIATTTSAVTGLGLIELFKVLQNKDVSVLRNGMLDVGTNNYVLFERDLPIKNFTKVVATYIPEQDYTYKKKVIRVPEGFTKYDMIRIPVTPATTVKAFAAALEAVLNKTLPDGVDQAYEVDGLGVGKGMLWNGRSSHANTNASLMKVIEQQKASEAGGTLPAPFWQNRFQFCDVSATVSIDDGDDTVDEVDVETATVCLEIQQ
# [3] = molecular target: AMP-activated protein kinase, AMPK (Homo sapiens) (UniProt P54646+O43741+P54619+Q9UGJ0+Q9Y478+Q13131+Q9UGI9); assay: AMP-dependent Kinase enzyme assay. An in vitro enzyme assay that detects ADP turnover that is directly proportional to AMPK activity. This uses naive AMPK that is activated during the assay with MK-8722; type: functional; conditions: 30 µM
# [4] = molecular target: Sialic acid-binding Ig-like lectin 9 (Homo sapiens) (UniProt Q9Y336); assay: Hs-Siglec9 ALPHAscreen SOP 20170721; conditions: 10 µM
# [5] = test system: Trypanosoma cruzi; assay: Trypanosoma cruzi phosphomannomutase and mannose-1-phosphate guanylyltransferase assay; type: functional; conditions: 10 µM
# [6] = molecular target: T2, Arginase-2, mitochondrial (Homo sapiens) (UniProt P78540); assay: in vitro enzyme assay to detect the production of urea directly proportional to the activity of Arginase II; type: functional; conditions: 33.3 µM; further: in the data most compounds retested in dose-response had high values
# T2 sequence (whole entry): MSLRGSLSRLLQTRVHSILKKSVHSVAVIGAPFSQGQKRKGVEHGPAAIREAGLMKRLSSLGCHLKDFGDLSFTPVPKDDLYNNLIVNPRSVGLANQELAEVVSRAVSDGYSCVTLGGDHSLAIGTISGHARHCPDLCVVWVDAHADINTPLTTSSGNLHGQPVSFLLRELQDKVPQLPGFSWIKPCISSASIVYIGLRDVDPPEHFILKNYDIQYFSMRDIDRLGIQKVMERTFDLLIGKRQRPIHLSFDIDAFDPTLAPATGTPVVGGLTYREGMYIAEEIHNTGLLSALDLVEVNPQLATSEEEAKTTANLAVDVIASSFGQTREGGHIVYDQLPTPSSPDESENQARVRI
# [7] = molecular target: T3, Proteasome subunit beta (Trypanosoma cruzi) (UniProt O96673); assay: Trypanosoma cruzi proteasome chymotrypsin-like activity (TcProtChymo) assay.; further: in the data most compounds retested in dose-response had high values; type: functional; conditions: 9.37 µM
# T3 sequence (whole entry): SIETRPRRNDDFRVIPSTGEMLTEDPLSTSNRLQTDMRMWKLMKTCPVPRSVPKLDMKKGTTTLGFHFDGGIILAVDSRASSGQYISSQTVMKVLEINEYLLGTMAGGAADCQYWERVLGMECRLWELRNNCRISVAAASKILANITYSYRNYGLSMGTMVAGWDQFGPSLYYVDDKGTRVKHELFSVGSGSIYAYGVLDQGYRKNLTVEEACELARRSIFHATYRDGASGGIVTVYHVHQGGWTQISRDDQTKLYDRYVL
# [8] = species: Homo sapiens; assay: To identify inhibition of the IFN signalling (Jak-Stat) pathway via expression of an eGFP reporter gene under the control of an IFN-stimulated response element (ISRE) containing MxA promoter.; type: functional; conditions: 30 µM
# [9] = molecular target: T4, Tyrosyl-tRNA synthetase, putative (Trypanosoma cruzi (strain CL Brener)) (UniProt Q4DSP6); assay: Trypanosoma cruzi tyrosyl tRNA synthetase (TcYRS) _High Tyrosine SOP; type: functional; conditions: 30 µM; further: in the data most compounds retested in dose-response had high values
# T4 sequence (whole entry): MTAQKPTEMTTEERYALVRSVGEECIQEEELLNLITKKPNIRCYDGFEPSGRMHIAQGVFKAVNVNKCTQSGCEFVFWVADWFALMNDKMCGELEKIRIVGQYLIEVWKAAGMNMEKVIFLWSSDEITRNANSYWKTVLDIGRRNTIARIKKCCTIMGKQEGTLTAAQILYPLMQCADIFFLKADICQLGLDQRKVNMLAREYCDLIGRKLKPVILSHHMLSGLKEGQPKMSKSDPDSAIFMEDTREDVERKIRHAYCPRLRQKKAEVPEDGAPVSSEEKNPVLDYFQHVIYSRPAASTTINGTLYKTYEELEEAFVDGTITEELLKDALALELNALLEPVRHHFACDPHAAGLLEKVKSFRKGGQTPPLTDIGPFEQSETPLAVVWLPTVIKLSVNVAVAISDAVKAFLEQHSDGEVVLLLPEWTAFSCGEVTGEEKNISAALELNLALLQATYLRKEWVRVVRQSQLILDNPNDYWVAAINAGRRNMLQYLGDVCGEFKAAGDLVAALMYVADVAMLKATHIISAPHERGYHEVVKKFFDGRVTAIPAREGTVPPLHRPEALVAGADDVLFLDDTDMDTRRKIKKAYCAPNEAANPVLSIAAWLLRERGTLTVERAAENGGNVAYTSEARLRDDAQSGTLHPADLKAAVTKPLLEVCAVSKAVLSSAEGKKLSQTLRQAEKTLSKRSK
# [10] = molecular target: T4, Tyrosyl-tRNA synthetase, putative (Trypanosoma cruzi (strain CL Brener)); assay: Trypanosoma cruzi tyrosyl tRNA synthetase (TcYRS) SOP; type: functional; conditions: 30 µM
# [11] = molecular target: Chromo domain-containing protein 1 (Saccharomyces cerevisiae (strain ATCC 204508 / S288c) (Baker's yeast)) (UniProt P32657); assay: ScCHD-1 Enzyme Inhibition Assay; type: functional; conditions: 30 µM; further: in the data most compounds retested in dose-response had high values
# Chain of Chromo domain-containing protein 1 (Saccharomyces cerevisiae (strain ATCC 204508 / S288c) (Baker's yeast)) (P32657 whole entry, the tested form may be a part): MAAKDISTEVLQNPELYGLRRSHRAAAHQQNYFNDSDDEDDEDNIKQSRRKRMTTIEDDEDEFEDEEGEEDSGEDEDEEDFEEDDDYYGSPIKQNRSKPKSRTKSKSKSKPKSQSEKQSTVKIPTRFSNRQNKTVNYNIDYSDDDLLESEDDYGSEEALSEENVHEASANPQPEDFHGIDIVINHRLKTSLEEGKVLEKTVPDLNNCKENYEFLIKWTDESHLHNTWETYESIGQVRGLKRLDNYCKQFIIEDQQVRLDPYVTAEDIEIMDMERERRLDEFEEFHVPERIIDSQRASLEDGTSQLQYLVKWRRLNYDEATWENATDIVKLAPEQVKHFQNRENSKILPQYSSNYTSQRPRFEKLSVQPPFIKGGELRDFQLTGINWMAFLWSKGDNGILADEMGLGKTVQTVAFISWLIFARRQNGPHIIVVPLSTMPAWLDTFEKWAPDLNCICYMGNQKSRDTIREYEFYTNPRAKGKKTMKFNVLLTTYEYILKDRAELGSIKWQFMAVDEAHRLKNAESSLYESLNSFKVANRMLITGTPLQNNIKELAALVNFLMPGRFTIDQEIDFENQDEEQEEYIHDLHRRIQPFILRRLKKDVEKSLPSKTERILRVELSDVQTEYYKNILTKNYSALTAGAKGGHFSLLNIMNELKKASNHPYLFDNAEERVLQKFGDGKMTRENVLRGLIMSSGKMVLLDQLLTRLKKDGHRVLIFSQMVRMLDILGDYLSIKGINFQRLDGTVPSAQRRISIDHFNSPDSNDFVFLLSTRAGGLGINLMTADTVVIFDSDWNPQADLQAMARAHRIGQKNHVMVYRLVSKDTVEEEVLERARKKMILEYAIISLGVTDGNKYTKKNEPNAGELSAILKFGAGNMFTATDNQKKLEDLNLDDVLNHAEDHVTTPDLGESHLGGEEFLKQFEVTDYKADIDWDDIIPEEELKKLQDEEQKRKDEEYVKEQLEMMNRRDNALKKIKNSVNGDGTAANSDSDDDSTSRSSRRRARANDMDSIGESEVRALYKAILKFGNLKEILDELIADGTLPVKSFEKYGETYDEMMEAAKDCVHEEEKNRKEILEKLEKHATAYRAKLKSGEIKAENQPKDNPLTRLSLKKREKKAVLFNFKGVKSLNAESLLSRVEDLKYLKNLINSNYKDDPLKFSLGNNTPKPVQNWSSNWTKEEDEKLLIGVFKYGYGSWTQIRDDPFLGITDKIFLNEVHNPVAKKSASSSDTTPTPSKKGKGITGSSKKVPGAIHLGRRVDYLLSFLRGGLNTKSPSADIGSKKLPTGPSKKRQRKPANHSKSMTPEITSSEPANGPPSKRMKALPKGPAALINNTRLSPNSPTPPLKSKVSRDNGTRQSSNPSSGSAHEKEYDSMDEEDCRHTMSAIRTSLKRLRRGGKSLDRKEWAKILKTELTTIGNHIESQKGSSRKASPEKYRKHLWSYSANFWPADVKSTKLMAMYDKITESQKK
# Chain of Sialic acid-binding Ig-like lectin 9 (Homo sapiens) (Q9Y336 whole entry): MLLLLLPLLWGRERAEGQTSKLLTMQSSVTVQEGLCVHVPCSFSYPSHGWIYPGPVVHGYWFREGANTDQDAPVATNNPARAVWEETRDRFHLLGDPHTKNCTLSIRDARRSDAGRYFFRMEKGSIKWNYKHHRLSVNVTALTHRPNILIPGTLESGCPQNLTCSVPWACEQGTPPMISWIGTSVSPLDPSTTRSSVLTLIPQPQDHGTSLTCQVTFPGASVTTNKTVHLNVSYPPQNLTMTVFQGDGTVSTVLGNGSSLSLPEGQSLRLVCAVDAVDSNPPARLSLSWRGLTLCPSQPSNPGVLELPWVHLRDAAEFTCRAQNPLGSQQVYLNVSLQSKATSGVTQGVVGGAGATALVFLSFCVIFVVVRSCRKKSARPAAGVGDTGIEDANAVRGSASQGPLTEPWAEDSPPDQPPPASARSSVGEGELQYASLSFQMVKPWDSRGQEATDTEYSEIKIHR
# Chain of Protein translocase subunit SecA (Escherichia coli (strain K12)) (P10408 whole entry): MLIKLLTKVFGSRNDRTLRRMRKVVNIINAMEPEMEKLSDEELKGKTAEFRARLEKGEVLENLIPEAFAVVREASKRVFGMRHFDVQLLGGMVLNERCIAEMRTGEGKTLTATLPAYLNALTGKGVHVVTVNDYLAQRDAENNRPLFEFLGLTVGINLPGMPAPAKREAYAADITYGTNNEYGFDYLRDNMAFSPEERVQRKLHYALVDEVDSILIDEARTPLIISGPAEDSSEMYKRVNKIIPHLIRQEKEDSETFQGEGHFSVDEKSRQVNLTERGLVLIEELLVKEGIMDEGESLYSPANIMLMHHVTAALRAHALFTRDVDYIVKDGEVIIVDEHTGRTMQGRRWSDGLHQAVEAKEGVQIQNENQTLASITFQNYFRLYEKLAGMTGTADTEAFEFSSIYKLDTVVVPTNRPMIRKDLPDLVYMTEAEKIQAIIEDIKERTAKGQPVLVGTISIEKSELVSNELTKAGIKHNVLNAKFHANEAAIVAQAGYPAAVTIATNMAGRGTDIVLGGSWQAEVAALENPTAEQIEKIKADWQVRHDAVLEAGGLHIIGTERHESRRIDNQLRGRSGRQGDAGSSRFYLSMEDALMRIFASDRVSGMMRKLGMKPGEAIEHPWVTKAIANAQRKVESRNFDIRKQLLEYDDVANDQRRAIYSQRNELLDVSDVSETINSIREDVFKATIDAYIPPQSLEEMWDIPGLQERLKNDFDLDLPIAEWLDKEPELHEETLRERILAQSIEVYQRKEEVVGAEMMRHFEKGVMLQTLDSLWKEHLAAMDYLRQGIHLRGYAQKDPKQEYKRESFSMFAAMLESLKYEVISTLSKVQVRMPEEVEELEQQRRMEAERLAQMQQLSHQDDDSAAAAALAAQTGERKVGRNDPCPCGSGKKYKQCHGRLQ
SMILES,Percent Effect [1],Percent Effect [2],Percent Effect [3],Percent Effect [4],Percent Effect [5],Percent Effect [6],Percent Effect [7],Percent Effect [8],Percent Effect [9],Percent Effect [10],Percent Effect [11]
CCN(Cc1ccco1)C(=O)Nc1cc(C(F)(F)F)c[nH]c1=O,-7.27%,10.5%,0.625%,-6.37%,-2.71%,0.719%,2.79%,-6.49%,4.43%,13.6%,-9.51%
CCOCCN1CCN(Cc2cccc(C(=O)N(C)C)c2)CC1,-10.3%,0%,-8.88%,18%,9.38%,-2.03%,0%,2.86%,6.93%,23.2%,46.2%
CCN1CC(C(=O)N(C)Cc2ccon2)CC1=O (configuration not stated),-8.65%,0%,-1.95%,-7.7%,-2.44%,-2.73%,7.47%,13.7%,-1.07%,-1.24%,-3.83%
Cc1cc(-c2nnn(CCC(N)=O)n2)ccc1F,-3.96%,13.7%,-6.12%,8.1%,5.75%,-2.79%,15.3%,11.3%,8.33%,13.6%,-2.17%
CN(Cc1nnc2n1CCC2)C(=O)Cc1ccc2c(c1)OCCO2,-1.44%,13.5%,-8.06%,-5.38%,4.25%,-5.21%,13.7%,10.6%,4.43%,18.5%,-8.36%
CC(C)C(C(=O)N1CCCN(Cc2nccn2C)CC1)N1CCCC1 (configuration not stated),-1.38%,21.6%,-0.295%,-3.06%,-1.58%,-2.77%,10.6%,20%,2.97%,13.4%,-5.79%
O=C(NCC(Cc1cccc(F)c1)N1CCCC1=O)c1cnccn1 (configuration not stated),-2.43%,2.74%,8.47%,-6.79%,-4.31%,3.64%,9.94%,-2.19%,4.3%,5%,-2.36%
CCNC(=O)N(C)C(c1cccc(F)c1)c1ccccn1 (configuration not stated),-4.06%,2.6%,8.62%,13%,5.43%,-2.49%,9.46%,21.3%,7.77%,21.9%,-6.09%
Cc1nc(C)n(CC2CCCN2CC(=O)Nc2ccnn2C(C)C)n1 (configuration not stated),3.15%,18.4%,16%,-8.63%,-8.31%,2.16%,14%,1.93%,5.42%,16.1%,-6.21%
O=C(COc1coc(CN2CCCC2)cc1=O)NCc1ccccc1Cl,-2.51%,1.33%,5.09%,5.58%,0.393%,-1.94%,7.02%,-13.6%,6.35%,10.3%,0.789%
CCN(CC)CC(=O)NCCc1csc(N2CCCC2)n1,-3.47%,-2.67%,-4.85%,-0.334%,-2.24%,-1.04%,5.41%,5.85%,-0.546%,-1.24%,6.78%
COc1ccc(OC)c(CN2CCCCCC2c2cccs2)c1 (configuration not stated),-4.16%,-7.79%,-2.05%,-14.1%,7.59%,3.23%,9.05%,8.15%,-5.29%,-32%,-9.84%
Cc1ccc(CN2CCn3c(C(=O)N(C)C)cnc3C2)s1,-2.48%,10.7%,8.35%,-0.423%,-4.53%,3.5%,7.67%,3.77%,3.19%,8.97%,-5.78%
CCOC(=O)N1CCN(Cc2ccc(OCc3nccn3C)cc2)CC1,-5.3%,23.4%,3.48%,-0.124%,0.562%,1.42%,13.7%,11.1%,9.71%,14.6%,-7.78%
CCOc1cc(C)ccc1NC(=O)N(C)Cc1cnn(C)c1,-3.73%,10.8%,-11.8%,16.5%,4.81%,0.401%,-2.52%,11.9%,6.4%,16.1%,-9.07%
Cn1cc(CN2CCn3c(CNC(=O)c4cccn4C)cnc3C2)cn1,1.54%,10.7%,-1.53%,26.8%,-0.193%,-52.1%,14%,0.903%,7.29%,22.5%,-7.88%
CN1C(=O)C(C)(C)COc2cc(NS(=O)(=O)c3ccccc3)ccc21,-2.86%,8.22%,-14%,10.6%,-0.979%,2.27%,14.2%,46.6%,-8.6%,12.5%,-7.69%
OC1(Cn2ccc3ncccc32)CCN(Cc2ccccn2)CC1,-3.91%,6.76%,8.71%,-8.37%,-10.3%,-5.34%,13.7%,34.1%,-3.23%,-9.09%,-14.5%
Cc1oncc1C(=O)N1CCC2(C1)CN(c1cccnc1)C(=O)CN2C (configuration not stated),-3.58%,10.7%,-0.768%,-0.716%,4.05%,-53.6%,4.27%,-6.85%,2.08%,5%,-5.61%
O=C(NCC(=O)N1CCCCC1)c1ccc(Cl)cc1I,-0.681%,5.41%,-6.27%,3.75%,8.49%,0%,10.5%,13.7%,2.65%,12.2%,-1.27%
O=C(c1cnc(C2CC2)s1)N1CCCCC1Cn1cccn1 (configuration not stated),-2.96%,1.27%,4.54%,-0.611%,-1.13%,-3.23%,12.9%,-2.91%,2.08%,7.59%,-0.92%
CN(Cc1ccsc1)C(=O)c1cccc(S(=O)(=O)NC(C)(C)C)c1,-1.82%,23.4%,-6.77%,-1.29%,3%,-3.56%,12%,18.1%,6.8%,12.2%,-7.59%
